Assay results reported in PubChem BioAssay (NCATS).
Results filed as inconclusive are left out. Active and inactive are the calls of the source. The call rests on the fitted dose curve; in most records, active means well fitted cell-killing curve with a large enough effect; inconclusive means small, poorly fitted or top-dose-only effect, or effect the other way; inactive means flat fitted curve, though single readings scatter.

Columns and labels:
Experiment in all cases: Primary qHTS to identify gynecologic anti-cancer compounds using libraries of approved drugs and bioactive compounds (AID 1345084); further: nearly all actives have a fitted effect of over 55% in size
CAOV3 = conditions: Gynecologic cancer cell panel viability, ATPlite luminescence, 48 h; series mostly up to 57.5 µM
Method in brief: (§1)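 Cell viability after 48 h drug treatment, ATPlite luminescence readout; five doses.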

CASKI = conditions: Gynecologic cancer cell panel viability, ATPlite luminescence, 48 h; series mostly up to 57.5 µM
Method in brief: as §1

Es-2 = conditions: Gynecologic cancer cell panel viability, ATPlite luminescence, 48 h; series mostly up to 57.5 µM
Method in brief: as §1

HeLa = conditions: Gynecologic cancer cell panel viability, ATPlite luminescence, 48 h; series mostly up to 57.5 µM
Method in brief: as §1

Hek293T = conditions: Gynecologic cancer cell panel viability, ATPlite luminescence, 48 h, control line for the selectivity index; series mostly up to 57.5 µM
Method in brief: as §1

JEG-3 = conditions: Gynecologic cancer cell panel viability, ATPlite luminescence, 48 h; series mostly up to 57.5 µM
Method in brief: as §1

OV90 = conditions: Gynecologic cancer cell panel viability, ATPlite luminescence, 48 h; series mostly up to 57.5 µM
Method in brief: as §1

PA-1 = conditions: Gynecologic cancer cell panel viability, ATPlite luminescence, 48 h; series mostly up to 57.5 µM
Method in brief: as §1

SKOV3 = conditions: Gynecologic cancer cell panel viability, ATPlite luminescence, 48 h; series mostly up to 57.5 µM
Method in brief: as §1

Tov-21-G = conditions: Gynecologic cancer cell panel viability, ATPlite luminescence, 48 h; series mostly up to 57.5 µM
Method in brief: as §1

Tov112D = conditions: Gynecologic cancer cell panel viability, ATPlite luminescence, 48 h; series mostly up to 57.5 µM
Method in brief: as §1
On the % scale 0 is the no-effect control and ±100 the full control effect.

C=C1CCC2C(C)(C(=O)O)CC(O)CC2(C)C1CC/C(C)=C/C(=O)O (stereo unspecified)
inactive: Potency (CAOV3) | Potency (CASKI) | Potency (Es-2) | Potency (HeLa) | Potency (Hek293T) | Potency (JEG-3) | Potency (OV90) | Potency (PA-1) | Potency (SKOV3) | Potency (Tov-21-G) | Potency (Tov112D)

O=C(O)c1cc(O)c2cccc(O)c2c1O[C@@H]1O[C@H](CO)[C@@H](O)[C@H](O)[C@H]1O
inactive: Potency (CAOV3) | Potency (CASKI) | Potency (Es-2) | Potency (HeLa) | Potency (Hek293T) | Potency (JEG-3) | Potency (OV90) | Potency (PA-1) | Potency (SKOV3) | Potency (Tov-21-G) | Potency (Tov112D)

CC(C)CC(=O)O[C@@H]1OC=C(CO[C@@H]2O[C@H](CO[C@@H]3O[C@H](CO)[C@@H](O)[C@H](O)[C@H]3O)[C@@H](O)[C@H](O)[C@H]2O)[C@H]2C[C@H](O)[C@@H](CO)[C@@H]12
inactive: Potency (CAOV3) | Potency (CASKI) | Potency (Es-2) | Potency (HeLa) | Potency (Hek293T) | Potency (JEG-3) | Potency (OV90) | Potency (PA-1) | Potency (SKOV3) | Potency (Tov-21-G) | Potency (Tov112D)

CO[C@@H]1CC[C@H](OC[C@]2(COC(=O)c3ccc(C)[nH]3)[C@H](OC(C)=O)CC[C@@]3(C)[C@@H]4CC=C(C)[C@@H](C5=C(O)C(=O)OC5O)[C@]4(C)CC[C@@H]32)O[C@H]1C (stereo partly specified)
inactive: Potency (CAOV3) | Potency (CASKI) | Potency (Es-2) | Potency (HeLa) | Potency (Hek293T) | Potency (JEG-3) | Potency (OV90) | Potency (PA-1) | Potency (SKOV3) | Potency (Tov-21-G) | Potency (Tov112D)

CCn1nnnc1NCc1ccc(C(C)C)cc1
inactive: Potency (CAOV3) | Potency (CASKI) | Potency (Es-2) | Potency (HeLa) | Potency (Hek293T) | Potency (JEG-3) | Potency (OV90) | Potency (PA-1) | Potency (SKOV3) | Potency (Tov-21-G) | Potency (Tov112D)

CC1OC(OC2C(CO)OC(OCC3OC(OC(=O)C45CCC(C)(C)CC4C4=CCC6C7(C)CCC(OC8OC(C(=O)O)C(O)C(OC9OC(CO)C(O)C(O)C9O)C8O)C(C)(C)C7CCC6(C)C4(C)CC5)C(O)C(O)C3O)C(O)C2O)C(O)C(O)C1O (stereo unspecified)
inactive: activity change, negative = cytotoxicity (CAOV3) -1.08% [at 6.55 µM] | activity change, negative = cytotoxicity (CASKI) 0.241% [at 6.55 µM] | activity change, negative = cytotoxicity (Es-2) 5.55% [at 6.55 µM] | activity change, negative = cytotoxicity (HeLa) -1.58% [at 6.55 µM] | activity change, negative = cytotoxicity (Hek293T) 6.6% [at 6.55 µM] | activity change, negative = cytotoxicity (JEG-3) 9.3% [at 6.55 µM] | activity change, negative = cytotoxicity (OV90) 0.685% [at 6.55 µM] | activity change, negative = cytotoxicity (PA-1) 14.3% [at 6.55 µM] | activity change, negative = cytotoxicity (SKOV3) 21% [at 6.55 µM] | activity change, negative = cytotoxicity (Tov-21-G) 0.671% [at 6.55 µM] | activity change, negative = cytotoxicity (Tov112D) 0.769% [at 6.55 µM]

COc1c(OC2OC(CO)C(O)C(O)C2O)ccc(O)c1C(=O)OCc1ccccc1O[C@@H]1O[C@H](CO)[C@@H](O)[C@H](O)[C@H]1O (stereo partly specified)
inactive: Potency (CAOV3) | Potency (CASKI) | Potency (Es-2) | Potency (HeLa) | Potency (Hek293T) | Potency (JEG-3) | Potency (OV90) | Potency (PA-1) | Potency (SKOV3) | Potency (Tov-21-G) | Potency (Tov112D)

C=C1CCC[C@]2(C)C[C@]3(O)OC(=O)C(C)=C3C[C@@H]12
inactive: Potency (CAOV3) | Potency (CASKI) | Potency (Es-2) | Potency (HeLa) | Potency (Hek293T) | Potency (JEG-3) | Potency (OV90) | Potency (PA-1) | Potency (SKOV3) | Potency (Tov-21-G) | Potency (Tov112D)

O=C1C[C@@H](c2ccc(O)cc2)Oc2cc(O)ccc21
inactive: Potency (CAOV3) | Potency (CASKI) | Potency (Es-2) | Potency (HeLa) | Potency (Hek293T) | Potency (JEG-3) | Potency (OV90) | Potency (PA-1) | Potency (SKOV3) | Potency (Tov-21-G) | Potency (Tov112D)

CCCC1=CC2=C(CO1)C(=O)C(C)(OC(=O)c1c(C)cc(OC)cc1O)C(O)C2 (stereo unspecified)
inactive: Potency (CAOV3) | Potency (CASKI) | Potency (Es-2) | Potency (HeLa) | Potency (Hek293T) | Potency (JEG-3) | Potency (OV90) | Potency (PA-1) | Potency (SKOV3) | Potency (Tov-21-G) | Potency (Tov112D)

C=CC1(C)C=C2C(O)CC3C(C)(C(=O)O)CCCC3(C)C2CC1 (stereo unspecified)
inactive: Potency (CAOV3) | Potency (CASKI) | Potency (Es-2) | Potency (HeLa) | Potency (Hek293T) | Potency (JEG-3) | Potency (OV90) | Potency (PA-1) | Potency (SKOV3) | Potency (Tov-21-G) | Potency (Tov112D)

COc1c(C(CC(C)C)OC(C)=O)ccc(Oc2c(O)cc(C)cc2/C=C/C(C)=O)c1C(=O)O (stereo unspecified)
inactive: Potency (CAOV3) | Potency (CASKI) | Potency (Es-2) | Potency (HeLa) | Potency (Hek293T) | Potency (JEG-3) | Potency (OV90) | Potency (PA-1) | Potency (SKOV3) | Potency (Tov-21-G) | Potency (Tov112D)

C=CC(C)(O)CO[C@@H]1O[C@H](CO)[C@@H](O)[C@H](O)[C@H]1O (stereo partly specified)
inactive: Potency (CAOV3) | Potency (CASKI) | Potency (Es-2) | Potency (HeLa) | Potency (Hek293T) | Potency (JEG-3) | Potency (OV90) | Potency (PA-1) | Potency (SKOV3) | Potency (Tov-21-G) | Potency (Tov112D)

C(#Cc1cccc(CN2CCOCC2)c1)CCN1CCCCC1
inactive: Potency (CAOV3) | Potency (CASKI) | Potency (Es-2) | Potency (HeLa) | Potency (Hek293T) | Potency (JEG-3) | Potency (OV90) | Potency (PA-1) | Potency (SKOV3) | Potency (Tov-21-G) | Potency (Tov112D)

CC(/C=C/[C@]1(O)[C@@]2(C)CO[C@@]1(C)C[C@@H](O)C2)=C\C(=O)O[C@@H]1O[C@H](CO)[C@@H](O)[C@H](O)[C@H]1O
inactive: Potency (CAOV3) | Potency (CASKI) | Potency (Es-2) | Potency (HeLa) | Potency (Hek293T) | Potency (JEG-3) | Potency (OV90) | Potency (PA-1) | Potency (SKOV3) | Potency (Tov-21-G) | Potency (Tov112D)

COC(=O)C12C(=O)C(C)=C(O)C1(C)C(C)=CC1C34CCC(OC3=O)C(C)(C)C4CCC12C (stereo unspecified)
inactive: Potency (CAOV3) | Potency (CASKI) | Potency (Es-2) | Potency (HeLa) | Potency (Hek293T) | Potency (JEG-3) | Potency (OV90) | Potency (PA-1) | Potency (SKOV3) | Potency (Tov-21-G) | Potency (Tov112D)
